# Bioassay records: PubChem BioAssay, National Center for Advancing Translational Sciences (NCATS)
# The list is not random: actives were taken first. Their share in the collection is about 21%.
# Pf growth 96h: P. falciparum growth inhibition at 96 hour, primary screen for plastid delayed-death inhibitors; P. falciparum luciferase reporter growth, 96 h; Potency, µM (series often up to 28.7 µM), usual class: inhibitors; actives 6.9% (n = 320,000); AID 504834
#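 Delayed-death screen, second-generation endpoint: infected erythrocytes, 2% hematocrit, 0.05% parasitemia final; 96 hours at 37 C, 5% CO2; luciferase detection reagent; luminescence decrease equals reduced growth.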
# Shiga inhibitor: blocks Shiga toxin action in Vero cells | actives 9.2% (n = 290,000) | inhibition, % at 38.7 µM | Vero cells, Shiga toxin protein synthesis inhibition reporter; in the data active = inhibition mostly above about 28%, no sharp cut-off; inactive = mostly below about 43%
# Cycloheximide cs: counter-screen for Shiga toxin inhibitors: cycloheximide protein synthesis inhibition; cell reporter, cycloheximide protein synthesis inhibition counterscreen; max response, %; actives 12% (n = 300,000); AID 2314; in the data active = max response mostly above about 13%, no sharp cut-off; inactive = mostly below about 14%; note: read at 38.3 µM for the half of the compounds with a filed dose
# NS1 function inh: blocks influenza NS1 protein function; Potency, µM (top dose mostly 46.1 µM); actives 0.4% (n = 270,000); AID 2326; calls by dose curve; note: actives are rising curves; nearly all actives have a fitted effect of over 50% in size
#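 Read-out: OD600 growth recovery of NS1-expressing budding yeast. Cells grown overnight at 30C in -URA glucose medium, washed, resuspended and diluted 1:100 in 2% galactose assay medium, pH 6.0. Same strain lacking NS1 served as positive control.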
# Pf growth 48h: P. falciparum growth inhibition at 48 hours (one generation); P. falciparum luciferase growth in erythrocytes, 48 h; Potency, µM (doses to about 28.7 µM), usual class: inhibitors; actives 5.9% (n = 310,000)
#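 In quantitative HTS format, infected erythrocytes bearing luciferase-reporter parasites were treated for a single generation at 37 C. Luminescence after adding detection reagent served as the growth measure.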
# Hits are given with their value; i = inactive; ? = inconclusive; nt = not tested or not shown; [ ] = another dose, or the depositor's remark. Unless noted, calls come from the whole dose curve; as a rule, active = well fitted inhibition curve with a large enough effect; inconclusive = small, poorly fitted or top-dose-only effect, or another doubt; inactive = no such curve, though single readings can be large or run the other way.
SMILES,Pf growth 96h,Shiga inhibitor,Cycloheximide cs,NS1 function inh,Pf growth 48h
Cc1ccc(NC(=O)c2cc(=O)c3ccccc3o2)cc1S(=O)(=O)N1CCCCC1,?,i,i,nt,6.57µM
O=C(Nc1ccc2c(c1)OCCO2)c1cc2ccccc2o1,i,88,24,nt,i
O=C(NCc1ccccn1)c1ccccc1Cl,nt,i,i,i,i
O=C(/C=C/c1ccc2c(c1)OCCO2)c1ccccc1,i,74.2,42.2,i,i
CC(C)C(=O)N1CCN(c2nc3ccc(Cl)cc3s2)CC1,i,62.4,35.9,i,i
CC1CCC(CN2C(Nc3ccccc3)=NC[C@@H]2C)CC1 (some centres undefined),i,i,i,i,i
COC(=O)c1c(-c2cccc(C)c2)csc1NC(=O)C1CCCO1 (centres undefined),i,i,27,i,13µM
Cn1c(CN2CCN(S(C)(=O)=O)CC2)nc2cc([N+](=O)[O-])ccc21,i,i,i,i,i
CN(C)c1ccnc(-n2cccc2/C=N/OCc2ccccc2)c1C#N,i,i,i,i,nt
CC12CCC=CC1C(c1ccc(C(F)(F)F)cc1)N(Cc1ccccc1)C2=O (centres undefined),nt,i,i,nt,nt
CCOc1ccc(C(=O)N2CCN(c3ccccn3)CC2)cc1OCC,i,i,i,i,?
COC(=O)c1cc(S(=O)(=O)N2CCN(C(=O)c3ccco3)CC2)cn1C,i,i,i,i,i
O=C1[C@H](O)[C@@H](O)C(=O)N1Cc1ccccc1,i,i,i,i,i
N#Cc1cc2c(nc1SCC(=O)Nc1ccc(Cl)cc1)C1CCN2CC1,i,i,23,i,13µM
CCOc1cc(C=C2C(=O)c3ccccc3C2=O)ccc1OCC(=O)Nc1ccc(C)cc1,?,i,i,i,?
O=C(O)c1ccccc1N/N=C/c1c(Sc2nnnn2-c2ccccc2)nc2ccccn2c1=O,0.59µM,i,i,i,?
CCOC(=O)C(Cc1ccccc1)NC(=O)CCc1c(C)nc2nc(C)nn2c1C (centres undefined),7.4µM,i,i,i,i
CC(C)c1ccc2nc(N)sc2c1,i,64,26,nt,i
CCOC(=O)C1CCN(C(=O)CNC(=O)c2nn(-c3ccc(OC)c(Cl)c3)c(=O)c3ccccc23)CC1,?,i,24.7,i,?
CCOc1cc(/C=N/NC(=O)c2cc(C3CC3)[nH]n2)ccc1O,i,i,i,i,i
O=C(Nc1ccc2oc(=O)ccc2c1)c1cc2ccccc2o1,?,54,35,i,i
CCOC(=O)N1CCc2c(sc(NC(=O)CCS(=O)(=O)c3ccccc3)c2C(N)=O)C1,15µM,i,i,i,?
CN(C)/C=C/C(=O)c1nn(-c2ccc(F)cc2)ccc1=O,i,i,i,i,i
C/C(=N\O)c1ccc2c3c([nH]c2c1)CCCC3,i,19.9,65.2,i,i
CC(=O)c1sc(NC(=O)c2cccnc2Cl)nc1C,i,i,i,i,i
SMILES,Pf growth 96h,Shiga inhibitor,Cycloheximide cs,NS1 function inh,Pf growth 48h
COCCNC(=O)C(=O)N/N=C/c1ccc(C(=O)OC)cc1,i,i,i,i,i
Cc1nnc(SCC(=O)Nc2ccccc2C(=O)NC2CC2)s1,i,i,i,i,i
O=C(N/C(=C/c1ccccc1F)C(=O)N1CCCCC1)c1ccccc1,i,i,i,i,i
O=C(/C=C/c1cccc([N+](=O)[O-])c1)c1ccc2c(c1)OCCO2,?,i,i,i,i
O=C(Nc1cc(S(=O)(=O)N2CCOCC2)ccc1N1CCOCC1)c1ccc(S(=O)(=O)N2CCCCC2)cc1,?,i,i,i,11.7µM
CCn1cc(Cl)c(C(=O)N2N=C3/C(=C/c4cccs4)CCCC3C2c2cccs2)n1 (centres undefined),?,i,i,i,i
N#CC1=C(N)N(c2ccc(F)cc2)C2=C(C1c1ccc(O)cc1)S(=O)(=O)CC2 (centres undefined),i[5.75 µM],i,i,nt,?
CCNC(=O)NC(=O)C(C)SCc1ccccc1C (centres undefined),6.57µM,i,i,i,i
CN(C)/C=C/C(=O)/C=C/c1ccc(Cl)cc1Cl,i,102,34,nt,i
Cc1cccc(Nc2ccc(S(=O)(=O)N3CCOCC3)cc2[N+](=O)[O-])c1,?,nt,nt,nt,i
COc1ccccc1C(=O)NCC1CCN(c2ccc(S(=O)(=O)N3CCOCC3)cc2)CC1,3.29µM,i,i,i,nt
COc1cccc(NC(=O)c2ccccc2F)c1,i,nt,nt,nt,i
O=C(NC(Cc1ccccc1)C(=O)O)C1CCCCC1 (centres undefined),10.4µM,i,i,i,i
C/C(=N\Nc1nc(N2CCCCC2)nc(N2CCOCC2)n1)c1ccccc1O,i,i,i,i,12µM
N#C/C(=C\c1ccc2c(c1)OCO2)C(=O)NCc1ccco1,i,i,i,nt,i
CON1C(=O)C(=O)N(OC)C2CCCCC21 (centres undefined),i,i,i,i,?
CCCCN(CC)Cc1ccc(CNC(=S)Nc2cccc(F)c2)o1,i,i,i,nt,?
CNC(=O)NC(=O)CSc1ccc(S(=O)(=O)N(C)C2CCCCC2)cn1,i,nt,nt,nt,?
OC(CCc1ccncc1)COc1ccccc1 (centres undefined),i,nt,nt,nt,?
N#Cc1c(NCCCO)nc(NCc2ccccc2)c2c1CCN(Cc1ccccc1)C2,10.4µM,i,i,i,?
CC1(C)O[C@@H]2[C@H](O1)[C@@H](COS(=O)(=O)O)O[C@H]2n1c(=S)[nH]c2c(=O)[nH]c(N)nc21,i,nt,nt,nt,i
OC(CNCc1ccc(Cl)cc1)(c1ccccc1)c1ccc(F)cc1 (centres undefined),?,i,i,nt,13µM
Cc1ccc(-n2cc(CNCC3CC(=O)N(C4CC4)C3)c(-c3cccc(C)c3)n2)cc1 (centres undefined),12µM,i,i,i,?
CCOC(=O)CN(C(=O)COc1nc(-c2ccccc2)cc(C)c1C#N)c1cccc(OC)c1,11.7µM,i,i,i,7.38µM
CC1(C)Cc2c(sc(NC(=O)C(=O)N3CCN(CCO)CC3)c2C(N)=O)CO1,i,i,i,i,i
SMILES,Pf growth 96h,Shiga inhibitor,Cycloheximide cs,NS1 function inh,Pf growth 48h
CNC(=O)/C(C#N)=C/c1cn(CC(=O)NCc2ccco2)c2ccccc12,i,i,i,nt,i
CN(C)/C=C/C(=O)c1ccc(F)cc1,i,i,21,i,i
Cc1cccc(NC(=O)Nc2ccc3c(c2)CCC3)c1,i,97,56,i,i
O=[N+]([O-])c1cccc(NN=Nc2ccccc2)c1,?,39.5,29.4,i,i
COc1cccc(C(=O)Nc2ccc3[nH]ncc3c2)c1,?,i,24.3,i,i
Nc1c(C(=O)Nc2ccccc2)sc2nc3c(c(-c4ccco4)c12)CCCC3,?,i,i,i,?
O=C(Nc1ccc(NC(=O)c2cccnc2)cc1)c1ccccc1,i,i,i,i,i
O=C(Nc1ccc2c(c1)C(=O)N(c1ccccc1)C2=O)C1CCCO1 (centres undefined),i,33,32,i,i
